# Reference: PubChem BioAssay AID1159580 (chemical genetic matrix, 2015)
# The campaign covered roughly 5,500 compounds. About 2,000 (36%) were called active. About 18% were inconclusive and are not listed. This is one part of the list. Values without a mark were called inactive. No stated cut-off is given here; in the data, active means normalized growth mostly below about 0.91 (no sharp cut-off); inconclusive means no clear call, values can overlap the other calls; inactive means mostly above about 0.92.
# Test: chemical genetic growth profiling, strain panel (AID 1159580);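 further: tested at 20 µM; growth read once vehicle control cultures reached saturation at 30 °C; 1 = growth at the plate median or of vehicle wells; lower values mean less growth of the strain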
# Details: S. cerevisiae deletion strains, growth OD
smiles,measurement,setting,value
CC(C)=CCOc1c2occc2cc2ccc(=O)oc12,normalized growth,"locus YJR066W, strain TOR1, hits give low values",0.891
same,normalized growth,"locus YKL009W, strain mrt4, hits give low values",0.844 (active)
same,normalized growth,"locus YKL068W, hits give low values",0.898 (active)
same,normalized growth,"locus YKL085W, strain MDH1 (second series), hits give low values",0.898 (active)
same,normalized growth,"locus YKL085W, strain MDH1, hits give low values",0.898 (active)
same,normalized growth,"locus YKL160W, strain elf1, hits give low values",0.898 (active)
same,normalized growth,"locus YKL190W, strain CNB1, hits give low values",0.854 (active)
same,normalized growth,"locus YKR001C, strain vps1, hits give low values",0.599 (active)
same,normalized growth,"locus YKR026C, strain gcn3, hits give low values",0.905 (active)
same,normalized growth,"locus YKR091W, strain srl3, hits give low values",0.929 (active)
same,normalized growth,"locus YLL001W, strain dnm1, hits give low values",0.862 (active)
same,normalized growth,"locus YLL026W, hits give low values",0.931
same,normalized growth,"locus YLL041C, strain sdh2, hits give low values",0.919 (active)
same,normalized growth,"locus YLR027C, strain aat2, hits give low values",0.893 (active)
same,normalized growth,"locus YLR039C, strain RIC1, hits give low values",0.429 (active)
same,normalized growth,"locus YLR058C, strain SHM2, hits give low values",0.748 (active)
same,normalized growth,"locus YLR102C, strain apc9, hits give low values",0.843 (active)
same,normalized growth,"locus YLR113W, strain HOG1, hits give low values",1.02
same,normalized growth,"locus YLR221C, strain rsa3, hits give low values",0.821 (active)
same,normalized growth,"locus YLR258W, strain gsy2, hits give low values",0.908 (active)
same,normalized growth,"locus YLR262C, strain YPT6 (second series), hits give low values",0.749 (active)
same,normalized growth,"locus YLR262C, strain YPT6, hits give low values",0.448 (active)
same,normalized growth,"locus YLR268W, strain sec22, hits give low values",0.695 (active)
same,normalized growth,"locus YLR320W, strain mms22, hits give low values",0.652 (active)
same,normalized growth,"locus YLR330W, strain CHS5, hits give low values",0.507 (active)
same,normalized growth,"locus YLR342W, strain FKS1 (second series), hits give low values",0.416 (active)
same,normalized growth,"locus YLR342W, strain FKS1, hits give low values",0.86 (active)
same,normalized growth,"locus YLR357W, strain rsc2, hits give low values",0.871
same,normalized growth,"locus YLR370C, strain arc18, hits give low values",0.906 (active)
same,normalized growth,"locus YLR371W, strain rom2, hits give low values",0.582 (active)
same,normalized growth,"locus YLR384C, strain iki3, hits give low values",0.9 (active)
same,normalized growth,"locus YLR418C, strain cdc73, hits give low values",0.28 (active)
same,normalized growth,"locus YML016C, strain PPZ1, hits give low values",0.875 (active)
same,normalized growth,"locus YML032C, strain rad52, hits give low values",0.676 (active)
same,normalized growth,"locus YML120C, strain ndi1, hits give low values",0.875 (active)
same,normalized growth,"locus YML124C, strain tub3, hits give low values",0.827 (active)
same,normalized growth,"locus YMR058W, strain fet3, hits give low values",0.886 (active)
same,normalized growth,"locus YMR078C, strain ctf18, hits give low values",0.781 (active)
same,normalized growth,"locus YMR125W, strain sto1, hits give low values",0.826 (active)
same,normalized growth,"locus YMR129W, hits give low values",0.921 (active)
same,normalized growth,"locus YMR205C, strain PFK2, hits give low values",0.817 (active)
same,normalized growth,"locus YMR223W, strain ubp8, hits give low values",0.736 (active)
same,normalized growth,"locus YMR231W, strain pep5, hits give low values",0.936
same,normalized growth,"locus YMR307W, strain GAS1, hits give low values",0.443 (active)
same,normalized growth,"locus YNL067W, strain RPL9B, hits give low values",0.764 (active)
same,normalized growth,"locus YNL071W, strain lat1, hits give low values",0.573 (active)
same,normalized growth,"locus YNL153C, strain GIM3, hits give low values",0.73 (active)
same,normalized growth,"locus YNL183C, strain NPR1, hits give low values",0.912
same,normalized growth,"locus YNL209W, strain ssb2, hits give low values",0.936
same,normalized growth,"locus YNL233W, strain BNI4, hits give low values",0.517 (active)
same,normalized growth,"locus YNL248C, strain rpa49, hits give low values",0.936
same,normalized growth,"locus YNL250W, strain rad50, hits give low values",0.884 (active)
same,normalized growth,"locus YNL271C, strain bni1, hits give low values",0.849 (active)
same,normalized growth,"locus YNL298W, strain CLA4, hits give low values",0.823 (active)
same,normalized growth,"locus YNL307C, strain MCK1, hits give low values",0.222 (active)
same,normalized growth,"locus YNL322C, strain KRE1 (second series), hits give low values",0.904 (active)
same,normalized growth,"locus YNR049C, strain mso1, hits give low values",0.914 (active)
same,normalized growth,"locus YNR052C, strain pop2, hits give low values",0.877 (active)
same,normalized growth,"locus YOL006C, strain TOP1, hits give low values",0.373 (active)
same,normalized growth,"locus YOL012C, strain htz1",0.448
same,normalized growth,"locus YOL147C, strain pex11, hits give low values",0.551 (active)
same,normalized growth,"locus YOR001W, strain rrp6, hits give low values",0.89 (active)
same,normalized growth,"locus YOR061W, strain CKA2, hits give low values",0.917
same,normalized growth,"locus YOR069W, strain VPS5, hits give low values",0.783 (active)
same,normalized growth,"locus YOR070C, strain gyp1, hits give low values",0.93
same,normalized growth,"locus YOR080W, strain dia2, hits give low values",0.921
same,normalized growth,"locus YOR083W, strain WHI5, hits give low values",0.86 (active)
same,normalized growth,"locus YOR106W, strain vam3, hits give low values",0.881
same,normalized growth,"locus YOR136W, strain idh2, hits give low values",0.851 (active)
same,normalized growth,"locus YOR144C, strain elg1, hits give low values",0.717 (active)
same,normalized growth,"locus YOR184W, strain ser1, hits give low values",0.459 (active)
same,normalized growth,"locus YOR231W, strain MKK1, hits give low values",0.955
same,normalized growth,"locus YOR265W, strain rbl2, hits give low values",0.93
same,normalized growth,"locus YOR270C, strain vph1, hits give low values",0.592 (active)
same,normalized growth,"locus YOR290C, strain snf2, hits give low values",0.787 (active)
same,normalized growth,"locus YOR316C, strain cot1, hits give low values",0.86 (active)
same,normalized growth,"locus YPL051W, strain arl3, hits give low values",0.908 (active)
same,normalized growth,"locus YPL055C, strain LGE1, hits give low values",0.657 (active)
same,normalized growth,"locus YPL078C, strain atp4, hits give low values",0.843 (active)
same,normalized growth,"locus YPL106C, strain sse1, hits give low values",0.941
same,normalized growth,"locus YPL240C, strain hsp82, hits give low values",0.912 (active)
same,normalized growth,"locus YPL256C, strain CLN2, hits give low values",0.969
same,normalized growth,"locus YPR119W, strain clb2, hits give low values",0.837 (active)
same,normalized growth,"locus YPR141C, strain kar3, hits give low values",0.869 (active)
same,normalized growth,"locus YPR163C, strain tif3, hits give low values",0.34 (active)
same,normalized growth,"locus YPR167C, strain met16, hits give low values",0.782 (active)
same,normalized growth,"strain wtn01, hits give low values",0.708 (active)
